This is an account of results in paper PMC4081100, “A DNA-binding-site landscape and regulatory network analysis for NAC transcription factors in Arabidopsis thaliana”.

Common to all, as to test: universal protein binding microarray (PBM); transcription factors of Arabidopsis thaliana; high values mean tight binding
Holding throughout (settings): protein: recombinant; tags: GST; chain copies: 2; dsDNA, one strand shown

For assay [1], the target named is T1, GST-ANAC092(1-176) (Arabidopsis thaliana, UniProt Q9FKA0 1-176).
T1 sequence: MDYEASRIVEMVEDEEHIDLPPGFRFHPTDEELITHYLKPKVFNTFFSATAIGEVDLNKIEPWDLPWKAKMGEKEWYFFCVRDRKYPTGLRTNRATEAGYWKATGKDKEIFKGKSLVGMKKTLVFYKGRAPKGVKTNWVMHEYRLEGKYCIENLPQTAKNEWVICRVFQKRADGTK
The method, boiled down: (§1)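 Binding is expressed as the normalised enrichment score (E-score). Proteins carrying a GST tag, whether NAC-domain, full-length or DNA-binding-domain forms, were induced in cells, and zinc acetate was added for zinc-finger proteins. After purification on glutathione–Sepharose 4B and quantification by A280 or anti-GST western blot, each was applied in duplicate at 200 to 500 nM final to custom all-10-mer Agilent 4 × 180K arrays made double-stranded by primer extension. Gapped and ungapped 8-mers were scored.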

The target in assay [2] is T2, GST-ANAC019 NAC domain (Arabidopsis thaliana, UniProt Q9C932 14-162).
T2 sequence: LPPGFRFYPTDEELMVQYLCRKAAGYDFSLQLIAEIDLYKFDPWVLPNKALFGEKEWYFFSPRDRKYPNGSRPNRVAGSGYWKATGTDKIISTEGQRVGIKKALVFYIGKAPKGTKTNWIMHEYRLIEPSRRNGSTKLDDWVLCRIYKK
The method, boiled down: as §1

Assay [3] addresses T3, GST-ANAC055(1-171) (Arabidopsis thaliana, UniProt Q9LDY8 1-171).
T3 sequence: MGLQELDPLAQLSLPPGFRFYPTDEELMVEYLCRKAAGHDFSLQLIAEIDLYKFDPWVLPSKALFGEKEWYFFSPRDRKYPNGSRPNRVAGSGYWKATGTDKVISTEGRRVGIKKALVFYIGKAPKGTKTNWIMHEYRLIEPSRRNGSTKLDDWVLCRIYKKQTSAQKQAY
The procedure, abridged:
as §1

Assay [4] addresses T4, GST-ATAF1 NAC domain (Arabidopsis thaliana, UniProt Q39013 7-158).
T4 sequence: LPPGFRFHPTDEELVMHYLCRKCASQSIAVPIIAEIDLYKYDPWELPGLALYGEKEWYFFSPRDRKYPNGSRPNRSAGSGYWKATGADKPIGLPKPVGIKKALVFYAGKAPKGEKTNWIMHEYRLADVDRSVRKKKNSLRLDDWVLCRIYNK
The method, boiled down: as §1

In assay [5] the target is T5, GST-ANAC092(1-285) full length (Arabidopsis thaliana, UniProt Q9FKA0 1-285).
T5 sequence: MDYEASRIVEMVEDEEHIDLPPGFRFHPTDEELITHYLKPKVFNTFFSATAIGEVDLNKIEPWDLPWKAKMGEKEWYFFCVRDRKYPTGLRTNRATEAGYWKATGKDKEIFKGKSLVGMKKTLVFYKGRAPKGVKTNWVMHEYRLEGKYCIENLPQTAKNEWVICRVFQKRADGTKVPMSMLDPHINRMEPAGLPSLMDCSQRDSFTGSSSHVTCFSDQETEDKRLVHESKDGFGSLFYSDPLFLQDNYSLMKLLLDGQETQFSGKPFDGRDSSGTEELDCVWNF
The method, boiled down:
as §1

Assay [6] deals with T6, GST-NAP(1-166) (Arabidopsis thaliana, UniProt O49255 1-166).
T6 sequence: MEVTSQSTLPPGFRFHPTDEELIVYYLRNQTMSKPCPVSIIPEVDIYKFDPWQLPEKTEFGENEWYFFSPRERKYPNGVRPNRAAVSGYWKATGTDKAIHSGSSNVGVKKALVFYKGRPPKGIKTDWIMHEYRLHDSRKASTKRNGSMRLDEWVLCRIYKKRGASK
The method, boiled down: as §1

Assay [7] concerns the target T7, GST-NST2(1-184) (Arabidopsis thaliana, UniProt Q9M274 1-184).
T7 sequence: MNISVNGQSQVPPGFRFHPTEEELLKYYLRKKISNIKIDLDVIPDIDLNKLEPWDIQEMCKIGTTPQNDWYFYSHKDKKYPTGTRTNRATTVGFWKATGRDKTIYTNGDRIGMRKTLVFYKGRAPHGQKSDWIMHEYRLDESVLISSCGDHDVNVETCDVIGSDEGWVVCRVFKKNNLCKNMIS
The method, boiled down: as §1

Assay [8] has as its target T8, GST-SND1(1-203) (Arabidopsis thaliana, UniProt Q9LPI7 1-203).
T8 sequence: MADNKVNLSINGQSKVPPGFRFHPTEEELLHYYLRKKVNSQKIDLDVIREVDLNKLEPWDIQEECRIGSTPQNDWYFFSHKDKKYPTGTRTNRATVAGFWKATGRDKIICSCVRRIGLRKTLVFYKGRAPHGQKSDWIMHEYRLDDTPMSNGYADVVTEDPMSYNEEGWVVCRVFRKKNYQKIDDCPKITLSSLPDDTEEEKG
The method, boiled down: as §1

Assay [9] addresses T9, GST-VND3 NAC domain (Arabidopsis thaliana, UniProt Q9FH59 12-162).
T9 sequence: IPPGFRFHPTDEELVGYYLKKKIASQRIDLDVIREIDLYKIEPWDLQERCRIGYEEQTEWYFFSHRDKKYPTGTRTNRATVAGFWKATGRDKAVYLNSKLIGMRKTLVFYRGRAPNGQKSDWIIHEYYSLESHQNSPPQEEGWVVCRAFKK
The method, boiled down: as §1

Assay [10] concerns the target T10, GST-VND7 NAC domain (Arabidopsis thaliana, UniProt Q9C8W9 9-158).
T10 sequence: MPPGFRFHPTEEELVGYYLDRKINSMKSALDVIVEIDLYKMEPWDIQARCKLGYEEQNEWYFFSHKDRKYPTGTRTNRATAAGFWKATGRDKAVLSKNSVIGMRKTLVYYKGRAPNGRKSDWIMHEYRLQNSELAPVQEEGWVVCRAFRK
The method, boiled down:
as §1

As to ACGGCACG, the binding signal was found to be 0.34 E-score in [1]; 0.291 E-score in assay [2]; 0.34 E-score in assay [3]; 0.286 E-score in [4]; 0.404 E-score in assay [5]; 0.324 E-score in [6]. Moreover, the binding signal in [7] was determined as 0.133 E-score; in assay [8], 0.0651 E-score; in [9] it was 0.217 E-score; in assay [10], 0.233 E-score.
Turning to CACGTCAC, the binding signal in assay [1] worked out at 0.445 E-score; in [2] it was 0.4 E-score; in assay [3], 0.396 E-score; in assay [4] it was 0.374 E-score; in assay [5], 0.464 E-score; in [6], 0.344 E-score. Moreover, the binding signal turned out to be 0.217 E-score in [7], 0.328 E-score in [8], 0.362 E-score in assay [9] and 0.395 E-score in assay [10].
As for ACGTAAAC, the binding signal was 0.397 E-score in assay [1]; 0.427 E-score in assay [2]; 0.355 E-score in [3]; 0.321 E-score in assay [4]; 0.43 E-score in [5]; 0.368 E-score in assay [6]. The binding signal in assay [7] stood at 0.317 E-score; in [8] it was 0.404 E-score; in assay [9], 0.402 E-score; in assay [10], 0.266 E-score.
Regarding GTACGCCA, the binding signal in assay [1] worked out at 0.379 E-score; in [2] it was 0.139 E-score; in assay [3], 0.153 E-score; in [4], 0.121 E-score; in assay [5], 0.45 E-score; in assay [6] it was 0.0526 E-score. Moreover, the binding signal was found to be 0.225 E-score in assay [7], 0.398 E-score in [8], 0.07 E-score in assay [9] and 0.114 E-score in assay [10].
With ACACGTAA, the binding signal was 0.481 E-score in [1]; 0.477 E-score in assay [2]; 0.469 E-score in assay [3]; 0.439 E-score in assay [4]; 0.481 E-score in [5]; 0.465 E-score in assay [6]. In addition, the binding signal in assay [7] worked out at 0.316 E-score; in assay [8], 0.288 E-score; in assay [9], 0.461 E-score; in [10], 0.476 E-score.
As to ACGTCTCT, the binding signal in assay [1] is 0.0939 E-score; in assay [2], 0.451 E-score; in [3], 0.412 E-score; in [4], 0.452 E-score; in [5], 0.243 E-score; in assay [6] it was 0.381 E-score. The binding signal stood at 0.175 E-score in [7], 0.0793 E-score in [8], 0.418 E-score in [9] and 0.442 E-score in assay [10].
As for AACACGCA, the binding signal was 0.469 E-score in assay [1]; 0.415 E-score in assay [2]; 0.345 E-score in assay [3]; 0.315 E-score in [4]; 0.477 E-score in assay [5]; 0.386 E-score in assay [6]. The binding signal stood at 0.263 E-score in assay [7], 0.335 E-score in assay [8], 0.346 E-score in assay [9] and 0.34 E-score in assay [10].
Regarding ACGCAATC, the binding signal in assay [1] came out at 0.48 E-score; in assay [2], 0.285 E-score; in assay [3], 0.343 E-score; in assay [4], 0.298 E-score; in assay [5], 0.485 E-score; in assay [6] it was 0.386 E-score. Further, the binding signal came to 0.384 E-score in assay [7], 0.474 E-score in [8], 0.355 E-score in assay [9] and 0.38 E-score in assay [10].
